# Compound activity deposited in PubChem BioAssay by National Center for Advancing Translational Sciences (NCATS).
# Tau fibril ThT: qHTS for Inhibitors of Tau Fibril Formation, Thioflavin T Binding | Microtubule-associated protein tau (Homo sapiens), P10636 | recombinant tau K18 P301L, heparin-induced fibrillization, ThT fluorescence | Potency, µM (doses to about 57.4 µM), inactives show at the highest dose activity, negative = inhibition, hits mostly inhibitors | 270,000 tested, 2.1% active | AID 1460, 2008; note: potency is the fitted concentration of half-maximal effect; nearly all actives have a fitted effect of over 55% in size
# Target sequence (P10636 561-689 P618L limits assumed): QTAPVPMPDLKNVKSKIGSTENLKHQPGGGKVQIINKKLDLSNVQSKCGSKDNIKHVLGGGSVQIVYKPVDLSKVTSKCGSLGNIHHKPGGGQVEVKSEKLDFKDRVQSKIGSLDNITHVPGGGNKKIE
#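 Heparin-induced (20 uM) aggregation of recombinant human K18 P301L tau, 15 uM unlabeled with 0.24 uM labeled, pH 7 acetate buffer, 6 hr at 37 C with compound. Fibrils quantified by 30 uM ThT fluorescence after 1 hr ambient incubation.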
# TRb-SRC2 inh: qHTS for Inhibitors of the Interaction of Thyroid Hormone Receptor and Steroid Receptor Coregulator 2 | Potency, µM (doses to about 106 µM), for inactives: top-dose activity change, negative = inhibition, actives largely listed as inhibitors | AID 1469, 2008 | 280,000 tested, 0.065% active | TRbeta-SRC2 peptide binding, fluorescence polarization; receptor liganded with 1 µM T3 | Thyroid hormone receptor beta (Homo sapiens), P10828;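 note: potency is the fitted concentration of half-maximal effect; plate controls were bound peptide for no effect and peptide without receptor for full effect; nearly all actives have a fitted effect of over 50% in size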
# Target sequence (P10828 whole entry, looked up): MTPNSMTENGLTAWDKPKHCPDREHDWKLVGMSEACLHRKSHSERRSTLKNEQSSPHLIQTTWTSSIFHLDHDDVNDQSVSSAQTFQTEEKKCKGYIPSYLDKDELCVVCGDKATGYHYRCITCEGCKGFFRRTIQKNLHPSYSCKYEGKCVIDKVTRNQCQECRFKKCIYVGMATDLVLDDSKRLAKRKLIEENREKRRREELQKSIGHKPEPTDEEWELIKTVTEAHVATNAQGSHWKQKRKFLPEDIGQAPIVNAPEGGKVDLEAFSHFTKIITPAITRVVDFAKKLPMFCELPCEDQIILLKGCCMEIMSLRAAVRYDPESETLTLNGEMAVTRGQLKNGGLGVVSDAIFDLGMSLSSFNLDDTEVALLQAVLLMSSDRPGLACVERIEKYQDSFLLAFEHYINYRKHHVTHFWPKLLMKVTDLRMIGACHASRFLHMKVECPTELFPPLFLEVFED
#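 Decrease in fluorescence polarization of 20 nM Texas Red SRC2 coactivator peptide flagged inhibition of its binding to 0.6 uM TRb LBD; 1 uM T3 included, incubation 5 hr, ex 555/em 632 nm.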
# Tau fluor cs: Counterscreen qHTS for Inhibitors of Tau Fibril Formation, Fluorescence Polarization; 280,000 tested, 0.93% active; Potency, µM (titrated, usually from 57.7 µM), without a hit: at the highest dose activity change, negative = decrease; tau K18 P301L (four-repeat tau fragment) Alexa594 fluorescence, heparin fibrillization; note: potency is the fitted concentration of half-maximal effect; nearly all actives have a fitted effect of over 55% in size
#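 Human K18 P301L tau (15 uM unlabeled plus 0.24 uM Alexa 594-labeled, final) in 100 mM sodium acetate pH 7 was mixed with compound and 20 uM heparin and incubated 6 hr at 37 C.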
# PNC assembly inh: High Content Assay for Compounds that inhibit the Assembly of the Perinucleolar Compartment | PC3M PTB-GFP, PNC prevalence imaging, 16 h; hits give low values | activity change (PNC), negative = inhibition, % at 10 µM | 140,000 tested, 3.1% active | AID 2417, 2010;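 active = readout at or below -70, meaning at least 70% loss of cells showing the perinucleolar compartment, a nuclear body marking cancer cells; inconclusive = readout between -30 and a set limit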;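 note: plate controls were DMSO wells for no effect and camptothecin positive control wells for full effect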
#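 Compounds are pinned in duplicate onto adhered PC3M cells stably expressing GFP-tagged PTB and incubated 16 h at 37 C. Cells are then fixed, nuclei stained with Hoechst, and PNC-positive cells counted.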
# TR SRC2 fluor cs: Total Fluorescence Counterscreen for Inhibitors of the Interaction of Thyroid Hormone Receptor and Steroid Receptor Coregulator 2; TRb/SRC2 Texas Red total fluorescence interference; Potency, µM (highest dose often 106 µM), for inactives: at the highest dose fluorescence change, negative = quenching; 280,000 tested, 0.29% active; AID 1479, 2009; active = well fitted curve in either direction with a large enough effect; inconclusive = small, poorly fitted or top-dose-only effect; note: potency is the fitted concentration of half-maximal effect
#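 Flags fluorescent or light-absorbing compounds by total fluorescence, S + 2P, at 555 nm excitation and 632 nm emission. Mixture: 20 nM Texas Red SRC2 peptide, 0.6 uM human TRb LBD, 1 uM T3, 5% DMSO; compound exposure 5 h at ambient temperature.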
# Tau FP inhib: qHTS for Inhibitors of Tau Fibril Formation, Fluorescence Polarization; Potency, µM (series often up to 57.7 µM), for the others: top-dose activity, negative = inhibition, usual class: inhibitors; 280,000 tested, 0.39% active; K18 P301L tau heparin fibrillization, Alexa594 FP, 6 h; AID 1468, 2008; note: potency is the fitted concentration of half-maximal effect; nearly all actives have a fitted effect of over 55% in size
#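 Human K18 P301L fragment (15 uM unlabeled plus 0.24 uM Alexa 594-labeled) in 100 mM sodium acetate pH 7 with compound, aggregation induced by 20 uM heparin for 6 hr at 37 C. ThT (30 uM) added for 1 hr, then Alexa 594 FP read.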
# The depositor's hits bear a star; ? = inconclusive; . = no result shown; ! = not confirmed by another sample; [ ] = another dose, or the depositor's remark. The list is not random: actives were taken first. Their share in the collection is about 4.6%. Unless noted, calls come from the whole dose curve; as a rule, active = well fitted curve in the direction sought with a large enough effect; inconclusive = small, poorly fitted or top-dose-only effect, or another doubt; inactive = no such curve, though single readings can be large; an effect the other way counts as inactive or inconclusive. Unless noted, % is set by controls: 0 for no effect and ±100 for the full control effect.
SMILES,Tau fibril ThT,TRb-SRC2 inh,Tau fluor cs,PNC assembly inh,TR SRC2 fluor cs,Tau FP inhib
O=C(CSc1nc(SCC(=O)NCc2ccccc2)n(-c2ccccc2)n1)NCc1ccccc1,-18%,0%,-25%,-23,0%,-1%
Clc1nssc1=Nc1ccc(Br)cc1,13µM*,-7%,-25%,.,-2%,?
CCN(CC)S(=O)(=O)c1ccc(N=N/C(C(C)=O)=C(/C)O)cc1,-12%,-4%,-10%,41,-1%,3%
CCC(CC)NC(=O)Cc1ccc(S(=O)(=O)N2CCOCC2)s1,-15%,-10%,-12%,3,-1%,0%
C=CCNC(=O)COc1ccc(Br)cc1Cl,2%,-2%,7%,-114*,-5%,0%
CCNC(=S)NNC(=O)c1ccccc1Cl,2%,-2%,6%,-81*,1%,4%
CCOC(=O)C1=C(C)NC(c2ccccc2)=C(C(=O)OCc2ccc([N+](=O)[O-])cc2)[C@@H]1C#Cc1ccccc1,-10%,4%,-27%,.,-1%,-5%
COc1cc(NS(=O)(=O)c2ccc(Nc3nc(-c4cccc([N+](=O)[O-])c4)cs3)cc2)nc(OC)n1,18µM*,3%,?,0,-8%,?
COc1ccc(-n2c(Cc3cc(=O)[nH]c(=O)[nH]3)nnc2SCC(=O)Nc2ccccc2)cc1,-8%,6%,-3%,57,-1%,-4%
CCN(CCCNC(=O)c1cc(Nc2ccc(OC)cc2OC)nc2ccccc12)c1cccc(C)c1,?,3%,7.1µM*[quencher],.,-1%,5%
O=C(/C=C/Nc1ccccc1F)c1ccc(Br)cc1,?,13%[53 µM],1%,-115*,0%[53 µM],-15%
CCOc1ccccc1NC(=O)CCc1nc(-c2cccc(C)c2)no1,-15%,-7%,-29%,.,-11%,1%
Cc1c(CBr)[n+](=O)c2c(n1[O-])C(Br)CCC2Br (stereo not given),25µM*,0%,-28%,.,-1%,?
COc1cc(/C=c2\s/c(=C\C(=O)C(C)(C)C)[nH]c2=O)cc(OC)c1OC,?,2%,?,.,-18%,-7%
CC(=O)Nc1ccc(C(=O)Nc2ccc3c(c2)N(C2CCCC2)C(=O)c2ccccc2S3)cc1,13%,-8%,?,.,-4%,13µM*
CC(C)(C)NC(=O)NC(=O)COC(=O)c1nc(-c2ccccc2)n(-c2cccc(C(F)(F)F)c2)n1,-12%,7%,-6%,-112*,-3%,14%
COc1ccc2[nH]cc(CCNc3nc(-c4ccccc4CN(C)C)nc4ccccc34)c2c1,?,-7%,?,.,-9%,5%
Oc1ccc2ccccc2c1/C=N/Nc1nnc(-c2ncc[nH]2)c2ccccc12,4µM*,11%,8.9µM*[quencher],-13,-3%,?
COC(=O)c1cnc(N2CCN(c3ccc(OC)cc3)CC2)c2ccccc12,11µM*,-11%,?,.,1%,-5%
Cc1cc(C)cc(NS(=O)(=O)c2ccc3[nH]cc(C(=O)NCCc4ccccc4)c(=O)c3c2)c1,2%,5%,?,.,0%,?
Cc1ccccc1C1CC(=O)Oc2cc(O)ccc21 (stereo not given),-12%[126 µM],?,-4%[126 µM],.,100µM*[fluorescent],?
CCOC(=O)C1=C(C)NC2(O)c3ccccc3C(=O)C12O (stereo not given),2%,0%,4%,20,2%,1%
NNC(=O)c1cccc(S(=O)(=O)Nc2cc(Cl)ccc2Cl)c1,-6%,-1%,-9%,.,-1%,0%
CCc1ccccc1Nc1nc2ccccc2n1CC,5%,-3%,2%,.,4%,-3%
CCOc1cc(C2CC(=O)NC3=C2C(=O)C(C(=O)OC)C(C)C3)cc(Cl)c1O (stereo not given),-6%,-5%,-4%,-9,-3%,-1%
SMILES,Tau fibril ThT,TRb-SRC2 inh,Tau fluor cs,PNC assembly inh,TR SRC2 fluor cs,Tau FP inhib
CN1CC=C2C(C#N)=C(N)C(C#N)(C#N)C(Cc3ccccc3)C2C1 (stereo not given),?,-2%,-22%,-119*,5%,-16%
Cn1c(SCc2ccccc2)nnc1C1CCCNC1 (stereo not given),-3%,-11%,-1%,-107*,-5%,-2%
COc1ccccc1NC(=O)c1ccc(N)cc1,-12%,10%,2%,?,2%,2%
COc1ccc(C(=O)Nc2ccc3nc4c(c(Nc5ccc(OC)c(OC)c5)c3c2)CCCC4)c(OC)c1,?,-4%,-20%,.,-3%,0%
CCCNc1c(F)c(F)c2c(C)c3ccccc3nc2c1F,14µM*,5%,-23%,33,3%,6%
COc1ccccc1OCC(=O)O,2%,8%,3%,4,0%,1%
COc1ccc2oc(=O)c(-c3csc(-c4ccc(Br)cc4)n3)cc2c1,6%,-2%,-10%,.,-1%,-11%
Cc1ccc(NC(=O)Cn2sc3nc(C)cc(C)c3c2=O)c(Cl)c1,28µM*,6%,-9%,.,-5%,?
CCOC(=O)C1=C(Cc2ccc(Cl)cc2)C(=O)c2ccccc2C1=O,14µM*,4%,?,51,-4%,?
O=C(NNc1ccc(O)cc1)c1ccc(Br)cc1,16µM*,-4%,?,.,1%,?
O=C(CSc1nnc(Cc2csc(Nc3cccc(Cl)c3)n2)o1)N1CCc2ccccc21,?,3%,7.1µM*[quencher],10,-4%,6%
COc1ccccc1CCc1nnc(CCC(=O)NCCOc2cccnc2)o1,-9%,2%,-8%,.,-5%,5%
CC1(OC(=O)c2ccc(Cl)nc2)C(=O)C=C2C=C3CCCN3C=C2C1=O (stereo not given),5µM*,5%[11.2 µM],-11%[11.6 µM],.,-13%[11.2 µM],?
CCSc1nnc(-c2ccc(Cl)cc2)c2ccccc12,-9%,-13%,-8%,-22,-2%,-1%
COc1ccc(COc2cc(-c3cccc(OC)c3)nc3ccc(N)cc23)cc1,?,4%,13µM*[quencher],?,-5%,?
O=C(CSc1ccc(-c2cccs2)nn1)NCCc1ccccc1,-10%,10%,-3%,.,-1%,3%
CCOc1ccc(N2C(=O)C3Sc4[nH]c(=O)sc4C(/C=C/c4ccccc4)C3C2=O)cc1 (stereo not given),14µM*,-8%,?,13,2%,-16%
COc1cccc(-c2ccc(C#N)c(OC(=O)c3ccc(Cl)cc3)n2)c1,0%,3%,-6%,13,-5%,3%
Cc1ccc(S(=O)(=O)N2CCC(C(=O)NNC(=O)C3CC3)CC2)cc1Cl,10%,-5%,9%,.,0%,?
